Assay results from PubChem BioAssay (NCI).
This is part of a sample that, as a whole, favours compounds with a hit. Of some 83,000 tested, about 20% had one in any assay.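 Each cell line was grown in a 96-well plate and treated with one concentration of compound for 48 hours. Values below 10 were considered active.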 The source made the active and inactive calls.

Tests used:
Experiment in all cases: NCI-60 one-dose screen, 48 h (100 = growth as untreated, 0 = no growth, -100 = all killed)
Settings in all cases: 10 µM unless noted
SR leukemia = tested on: SR leukemia
RPMI-8226 leukemia = tested on: RPMI-8226 leukemia
OVCAR-8 ovarian = tested on: OVCAR-8 ovarian
OVCAR-5 ovarian = tested on: OVCAR-5 ovarian
OVCAR-4 ovarian = tested on: OVCAR-4 ovarian
SK-OV-3 ovarian = tested on: SK-OV-3 ovarian
IGROV1 ovarian = tested on: IGROV1 ovarian
OVCAR-3 ovarian = tested on: OVCAR-3 ovarian
HS 578T breast = tested on: HS 578T breast
NCI/ADR-RES ovarian = tested on: NCI/ADR-RES ovarian

Measured: growth

N#CC1=C(N)Oc2c(sc3c(F)cccc23)C1c1ccc(Cl)cc1 (stereo not given)
active: OVCAR-3 ovarian 6.16%
inactive: SR leukemia 10.8% | RPMI-8226 leukemia 10.6% | OVCAR-8 ovarian 42.8% | OVCAR-5 ovarian 82.1% | OVCAR-4 ovarian 62.8% | SK-OV-3 ovarian 31% | IGROV1 ovarian 33.3% | HS 578T breast 40.6% | NCI/ADR-RES ovarian 14.4%

CC(=O)N1N=C(c2ccc(C)cc2)CC1c1ccc(Oc2ccc(Br)cc2)cc1 (stereo not given)
inactive: SR leukemia 93.9% | RPMI-8226 leukemia 74.8% | OVCAR-8 ovarian 85.2% | OVCAR-5 ovarian 88.9% | OVCAR-4 ovarian 74.6% | SK-OV-3 ovarian 62.1% | IGROV1 ovarian 66.7% | OVCAR-3 ovarian 88.3% | HS 578T breast 87.4% | NCI/ADR-RES ovarian 73.1%

O=C(NC(Cc1cn(Cc2ccccc2)cn1)C(=O)O)OCC1c2ccccc2-c2ccccc21 (stereo not given)
inactive: SR leukemia 85.1% | RPMI-8226 leukemia 114% | OVCAR-8 ovarian 103% | OVCAR-5 ovarian 105% | OVCAR-4 ovarian 106% | SK-OV-3 ovarian 109% | IGROV1 ovarian 105% | OVCAR-3 ovarian 105% | HS 578T breast 98% | NCI/ADR-RES ovarian 104%

Cc1cc(C)c(NC(=O)c2sc3nc4c(cc3c2N)CCCC4)c(C)c1
active: SR leukemia 7.8%
inactive: RPMI-8226 leukemia 55.2% | OVCAR-8 ovarian 62.3% | OVCAR-5 ovarian 90.8% | OVCAR-4 ovarian 60.9% | SK-OV-3 ovarian 51.3% | IGROV1 ovarian 62.5% | OVCAR-3 ovarian 18.1% | HS 578T breast 46.2% | NCI/ADR-RES ovarian 18.4%

Cc1cc(N2CCCC2)nc(N(CCNc2ccnc3cc(Cl)ccc23)Cc2ccco2)n1
active: SR leukemia -14.9% | RPMI-8226 leukemia -42.3% | IGROV1 ovarian 4.93%
inactive: OVCAR-8 ovarian 57% | OVCAR-5 ovarian 25.3% | OVCAR-4 ovarian 38.6% | SK-OV-3 ovarian 65.5% | OVCAR-3 ovarian 13.8% | HS 578T breast 62.1% | NCI/ADR-RES ovarian 18.4%

CC(=O)O[C@@H]1CCN2C(=O)N(C)c3ccccc3[C@@H]2C1
inactive: SR leukemia 93.3% | RPMI-8226 leukemia 104% | OVCAR-8 ovarian 109% | OVCAR-5 ovarian 96.5% | OVCAR-4 ovarian 107% | SK-OV-3 ovarian 101% | IGROV1 ovarian 105% | OVCAR-3 ovarian 122% | HS 578T breast 116% | NCI/ADR-RES ovarian 104%

CC(C)(C)n1cc(-c2ccnc(NCCCNS(=O)(=O)c3ccc(Cl)cc3)c2)c(-c2cccc(F)c2)n1
inactive: SR leukemia 32.9% | RPMI-8226 leukemia 52.3% | OVCAR-8 ovarian 84.7% | OVCAR-5 ovarian 77.2% | OVCAR-4 ovarian 90% | SK-OV-3 ovarian 91.7% | IGROV1 ovarian 69.5% | OVCAR-3 ovarian 84.2% | HS 578T breast 87.9% | NCI/ADR-RES ovarian 73.5%

CCCCCCCC(=O)SCC/C=C/[C@@H]1CC(=O)NCc2cccc(n2)CN(Cc2ccc3ccccc3c2)CC(=O)N[C@@H](C(C)C)C(=O)O1
active: SR leukemia 3.23%
inactive: RPMI-8226 leukemia 32.6% | OVCAR-8 ovarian 22.7% | OVCAR-5 ovarian 26.2% | OVCAR-4 ovarian 66.3% | SK-OV-3 ovarian 24.5% | IGROV1 ovarian 53.2% | OVCAR-3 ovarian 47.3% | HS 578T breast 34.9% | NCI/ADR-RES ovarian 30.8%

CC1(C)[C@@H](O)CC[C@]2(C)[C@H]3CC[C@@H]4[C@H]5[C@H](C(=O)/C=C/c6ccc(C(F)(F)F)cc6)CC[C@]5(CO)CC[C@@]4(C)[C@]3(C)CC[C@@H]12
inactive: SR leukemia 17.8% | RPMI-8226 leukemia 28.2% | OVCAR-8 ovarian 55.7% | OVCAR-5 ovarian 109% | OVCAR-4 ovarian 38.4% | SK-OV-3 ovarian 98.6% | IGROV1 ovarian 61.5% | OVCAR-3 ovarian 51.8% | HS 578T breast 59.6% | NCI/ADR-RES ovarian 70.5%

C=C1C(=O)O[C@H]2[C@H]1CC/C(Cn1cc(-c3ccc(OC)cc3)nn1)=C\CC[C@@]1(C)O[C@@H]21
active: SR leukemia -10.8% | RPMI-8226 leukemia -33.3% | OVCAR-8 ovarian -51% | IGROV1 ovarian -51.1% | OVCAR-3 ovarian -83.9%
inactive: OVCAR-5 ovarian 17.2% | OVCAR-4 ovarian 27.4% | SK-OV-3 ovarian 120% | HS 578T breast 75.6% | NCI/ADR-RES ovarian 24.7%

COc1cccc(-c2nn(-c3ccccc3)cc2-c2ccnc(NCCCNS(=O)(=O)c3ccc(Br)cc3)c2)c1
inactive: SR leukemia 13.3% | RPMI-8226 leukemia 34.5% | OVCAR-8 ovarian 47.9% | OVCAR-5 ovarian 88.2% | OVCAR-4 ovarian 46.5% | SK-OV-3 ovarian 64.8% | IGROV1 ovarian 47.6% | OVCAR-3 ovarian 58.8% | HS 578T breast 66.2% | NCI/ADR-RES ovarian 42%

OCC12CCCC(CO)(COC1)C2O (stereo not given)
inactive: SR leukemia 116% | RPMI-8226 leukemia 103% | OVCAR-8 ovarian 109% | OVCAR-5 ovarian 106% | OVCAR-4 ovarian 104% | SK-OV-3 ovarian 102% | IGROV1 ovarian 116% | OVCAR-3 ovarian 117% | HS 578T breast 115% | NCI/ADR-RES ovarian 97.3%

O=C1/C(=C\c2ccc(Br)o2)SC(=S)N1CCc1ccc(O)cc1
inactive: SR leukemia 66.9% | RPMI-8226 leukemia 26.6% | OVCAR-8 ovarian 97.2% | OVCAR-5 ovarian 80% | OVCAR-4 ovarian 65.3% | SK-OV-3 ovarian 86.5% | IGROV1 ovarian 62.6% | OVCAR-3 ovarian 62.9% | HS 578T breast 93.2% | NCI/ADR-RES ovarian 98.7%

COC(=O)[C@]12CC[C@@H](C)[C@H](C)[C@@H]1C1=CC[C@@H]3[C@@]4(C)C[C@@H](O)[C@H](O)[C@@](C)(CO)C4=CC[C@@]3(C)[C@]1(C)CC2
active: SR leukemia -24.8% | RPMI-8226 leukemia -15.2% | OVCAR-8 ovarian -22.9% | OVCAR-5 ovarian -66% | OVCAR-4 ovarian -55.5% | SK-OV-3 ovarian -5.82% | IGROV1 ovarian -40% | OVCAR-3 ovarian -61.8% | HS 578T breast -35.1% | NCI/ADR-RES ovarian -45.6%

CC1(C)NC2=C(C(Nc3cccnc3)N1)C(c1ccc([N+](=O)[O-])cc1)C(C(=O)c1ccc(N=[N+]=[N-])cc1)O2 (stereo not given)
inactive: SR leukemia 102% | RPMI-8226 leukemia 115% | OVCAR-8 ovarian 101% | OVCAR-5 ovarian 97.6% | OVCAR-4 ovarian 117% | SK-OV-3 ovarian 108% | IGROV1 ovarian 104% | OVCAR-3 ovarian 110% | HS 578T breast 102% | NCI/ADR-RES ovarian 109%

N#C/C(=C\c1ccc(-c2cccc(C(F)(F)F)c2)o1)c1nc(-c2ccco2)cs1
inactive: SR leukemia 99.6% | RPMI-8226 leukemia 45.8% | OVCAR-8 ovarian 99.8% | OVCAR-5 ovarian 60.2% | OVCAR-4 ovarian 16.8% | SK-OV-3 ovarian 112% | IGROV1 ovarian 57.5% | OVCAR-3 ovarian 100% | HS 578T breast 102% | NCI/ADR-RES ovarian 97.1%

CCCCC[C@H]1CC=C2C(=O)C(Cl)=C[C@@H]2CC=CCCCC(=O)O[C@@H](CCCCC)CC=C2C(=O)C(Cl)=C[C@@H]2CC=CCCCC(=O)O[C@@H](CCCCC)CC=C2C(=O)C(Cl)=C[C@@H]2CC=CCCCC(=O)O1
active: SR leukemia 6.25% [8 µM] | RPMI-8226 leukemia 2.73% [8 µM] | OVCAR-8 ovarian -17.1% [8 µM]
inactive: OVCAR-5 ovarian 144% [8 µM] | OVCAR-4 ovarian 59.9% [8 µM] | SK-OV-3 ovarian 120% [8 µM] | IGROV1 ovarian 36% [8 µM] | OVCAR-3 ovarian 17.3% [8 µM] | HS 578T breast 78% [8 µM] | NCI/ADR-RES ovarian 96.2% [8 µM]

Cc1cccc(C)c1NC(=O)CSC(=S)N1CCN(CCOCCO)CC1
inactive: SR leukemia 102% | RPMI-8226 leukemia 108% | OVCAR-8 ovarian 106% | OVCAR-5 ovarian 96.9% | OVCAR-4 ovarian 102% | SK-OV-3 ovarian 110% | IGROV1 ovarian 96.5% | OVCAR-3 ovarian 102% | HS 578T breast 104% | NCI/ADR-RES ovarian 99.5%

O=c1[nH]c2c3ccncc3cc(-c3cccc(Cl)c3)c2c2cnccc12
inactive: SR leukemia 14.3% | RPMI-8226 leukemia 27.1% | OVCAR-8 ovarian 40.2% | OVCAR-5 ovarian 67.9% | SK-OV-3 ovarian 51.9% | IGROV1 ovarian 70.9% | NCI/ADR-RES ovarian 50.3%
active: OVCAR-4 ovarian -8.25% | OVCAR-3 ovarian -22.8% | HS 578T breast 5.48%

CC(=O)c1c(C)[nH]c(-c2nc3ccc(N4CCN(C)CC4)cc3[nH]2)c1-c1ccc2c(c1)OCCO2
active: RPMI-8226 leukemia 7.78%
inactive: SR leukemia 46.2% | OVCAR-8 ovarian 48.2% | OVCAR-5 ovarian 46.4% | OVCAR-4 ovarian 43% | SK-OV-3 ovarian 28.7% | IGROV1 ovarian 23% | OVCAR-3 ovarian 46% | HS 578T breast 30.1% | NCI/ADR-RES ovarian 53%

COC(=O)[C@]12CC[C@@H](C)[C@H](C)[C@@H]1C1=CC[C@@H]3[C@@]4(C)C=C(O)C(=O)C(C)=C4CC[C@@]3(C)[C@]1(C)CC2
inactive: SR leukemia 20.4% | OVCAR-8 ovarian 37.9% | OVCAR-5 ovarian 64.5% | OVCAR-4 ovarian 37.8% | SK-OV-3 ovarian 61.7% | IGROV1 ovarian 53.6% | OVCAR-3 ovarian 28.5% | HS 578T breast 33.2% | NCI/ADR-RES ovarian 38.8%
active: RPMI-8226 leukemia 1.56%

Cc1cc2nc3c4cc(Cl)ccc4n(CCN(C)C)c3nc2cc1C
active: SR leukemia 5.12% | RPMI-8226 leukemia -11.5% | IGROV1 ovarian 4.29%
inactive: OVCAR-8 ovarian 19.1% | OVCAR-5 ovarian 21.8% | OVCAR-4 ovarian 27.1% | SK-OV-3 ovarian 31.1% | OVCAR-3 ovarian 32.9% | HS 578T breast 45.5% | NCI/ADR-RES ovarian 13.6%

N=c1c(S(=O)(=O)c2ccccc2)cc2c(=O)n3ccccc3nc2n1C1CCCC1
inactive: SR leukemia 82.4% | RPMI-8226 leukemia 92.9% | OVCAR-8 ovarian 88.3% | OVCAR-5 ovarian 103% | OVCAR-4 ovarian 95.5% | SK-OV-3 ovarian 104% | IGROV1 ovarian 97% | OVCAR-3 ovarian 93.9% | HS 578T breast 95.6% | NCI/ADR-RES ovarian 87.4%

CCCCC[C@H]1CC=C2C(=O)C=C[C@@H]2CC=CCCCC(=O)O[C@@H](CCCCC)CC=C2C(=O)C=C[C@@H]2CC=CCCCC(=O)O[C@@H](CCCCC)CC=C2C(=O)C=C[C@@H]2CC=CCCCC(=O)O1
inactive: OVCAR-8 ovarian 12.2% [8.75 µM] | OVCAR-4 ovarian 22.4% [8.75 µM] | SK-OV-3 ovarian 36.7% [8.75 µM] | HS 578T breast 40.2% [8.75 µM] | NCI/ADR-RES ovarian 49.8% [8.75 µM]
active: SR leukemia -6.53% [8.75 µM] | RPMI-8226 leukemia -9.62% [8.75 µM] | OVCAR-5 ovarian -23.7% [8.75 µM] | IGROV1 ovarian -46.1% [8.75 µM] | OVCAR-3 ovarian -54.2% [8.75 µM]

C=C(C)[C@@H]1CC[C@]2(C(=O)N3CCN(C)CC3)CC[C@]3(C)[C@H](CC[C@@H]4[C@@]5(C)C/C(=C/c6ccc(C(F)(F)F)cc6)C(=O)C(C)(C)[C@@H]5CC[C@]43C)[C@@H]12
inactive: SR leukemia 76.9% | RPMI-8226 leukemia 86.1% | OVCAR-8 ovarian 97.4% | OVCAR-5 ovarian 94.9% | OVCAR-4 ovarian 103% | SK-OV-3 ovarian 101% | IGROV1 ovarian 102% | OVCAR-3 ovarian 103% | HS 578T breast 99.4% | NCI/ADR-RES ovarian 96.8%
